Binding response (% of control) data for 46 compounds are collected here from PubChem BioAssay AID1531 (NMMLSC, 2009).

Out of some 290,000 compounds screened, about 3,300 (1.1%) were called active. Shown is part of a subset that was picked to be rich in actives. Values without a mark were called inactive. No stated cut-off is given here; in the data, active means binding response below about 67% or above about 130%; inconclusive means no clear call, values can overlap the other calls; inactive means in between.

The experiment deals with Mitogen-activated protein kinase kinase kinase 2 (Homo sapiens) (UniProt Q9Y2U5). The experiment in a line: modulators of MEK5 binding to wildtype MEKK2, primary screen, biochemical, multiplex bead flow cytometry, Alexa488-MEK5 (AID 1531). The following applies: Alexa488-MEK5 binding to MEKK2 WT, at 10 µM, actives lie on both sides. In general terms: Flow cytometry measures light scatter and fluorescence of single cells or particles in a stream.
`CC(=O)c1ccc(S(=O)(=O)N(C)CCCC(=O)N(C)Cc2ccccc2F)cc1`: the binding response (% of control) is 105%. `Cc1nn(-c2ccccc2)c(C)c1NC(=O)COc1ccc(Cl)cc1Cl`: the binding response (% of control) is 103%.

Consider `O=C(NC1CCCC1)C1CCN(C(=O)Nc2cccc(Cl)c2)CC1`, for which the binding response (% of control) is 110%. For `Nc1nc(Nc2ccccc2)nc(NCCO)c1[N+](=O)[O-]`, the binding response (% of control) is 98%.

For the compound `CCCCc1nnc(NC(=O)CSc2nc(C)cc(=O)[nH]2)s1`, the binding response (% of control) was 99%. Under `C[C@H]1CCC(=O)N([C@H](CSc2ccccc2)Cc2ccccc2)CC1` stands 161% (active); under `Cc1ccc(SCC(=O)NNC(=O)c2ccc(S(C)(=O)=O)cc2)cc1`, 102%.

Take `CSc1nnc(NC(=O)c2nc(S(=O)(=O)Cc3ccc(C)cc3)ncc2Cl)s1`: the binding response (% of control) was 101%.

On to `Clc1ccccc1-c1cc(COc2ccc3ccccc3c2)no1`, for which the binding response (% of control) was -1% (active). Under `O=C1Nc2cc(C(=O)N3CCN(c4ccc(F)cc4)CC3)ccc2NC1CSCc1cccc(F)c1` (stereo unspecified) stands 87%. With `CN1/C(=C\C(=O)c2cccnc2Cl)C(C)(C)c2ccccc21`, the binding response (% of control) was 95%. Regarding `CN(C(=O)CC1C(=O)NCCN1Cc1ccc(F)cc1Cl)C1CCCCC1` (stereo unspecified), the binding response (% of control) was 101%.

Regarding `COCCCNC(=O)/C=C/c1ccc(OCc2c(F)cccc2Cl)cc1`, the binding response (% of control) was 106%. On to `Cn1c(C(=O)NCCCN2CCCCC2)cc2sccc21`, for which the binding response (% of control) is 138% (active). Next, `Cc1cccc(NC(=O)c2ccc(S(=O)(=O)N(C)CC3CCCO3)cc2)c1C` (stereo unspecified): 99%; `O=C(NC1CCN(Cc2ccccc2)CC1)c1cc(Br)c(Br)[nH]1`: 140% (active). Turning to `CC(=O)N(C)c1ccc(NC(=O)Nc2cccc3ccccc23)cc1`, the binding response (% of control) was 106%. Under `CCN1C(=NCC(C)C)N[C@@H](CCc2ccccc2)[C@H](C(=O)NCC(C)C)[C@H]1C` stands 103%; under `CCN1CCN(CCNC(=O)c2ccc(/C=C3/Sc4ccccc4N(Cc4cccc(C)c4)C3=O)cc2)CC1`, 220% (active); under `COc1ccc(Cl)cc1-n1c(=S)sc2c(=O)n(-c3ccc(F)cc3)c(SCC(=O)O)nc21`, 101%. `Cc1ccc(C(=O)NCCN2CCOCC2)cc1C`: the binding response (% of control) was 99%.

`O=C(NCc1ccccc1Cl)c1csc2c1CCCCC2`: the binding response (% of control) is 93%. Take `Clc1ccc2nc(-c3ccccc3)nc(C(Cl)Cl)c2c1`: the binding response (% of control) was 90%. Next, `Clc1cccc(Cl)c1OCCOCCNCc1ccccc1`: 109%. Under `CN(C)CC(O)COc1ccc(C(C)(C)c2ccc(OCC(O)CN(C)C)cc2)cc1` (stereo unspecified) stands 225% (active); under `Cc1cc2cc(CNC(=O)c3ccc(S(=O)(=O)N4CCOCC4)cc3)ccc2[nH]1`, 97%.

`O=C(CN1CCN(c2ccccn2)CC1)Nc1ccc(Br)cc1`: the binding response (% of control) is 109%. Next, `Cc1cccc(CN2CCC(CNC(=O)Nc3ccc(F)c(Cl)c3)CC2)c1`: 139% (active). Turning to `C=CCN1C=C2C(=O)C(C)(OC(=O)CCc3ccccc3)C(=O)C=C2C=C1c1ccc(C#N)cc1` (stereo unspecified), the binding response (% of control) is 142% (active). Under `CCN1CCN(CCCCOc2ccccc2F)CC1` stands 98%; under `Cc1cc(C)cc(C(=O)NC(CC(N)=O)c2ccc(N3CCC(N4CCCCC4)CC3)c([N+](=O)[O-])c2)c1` (stereo unspecified), 105%. `CCOc1ccccc1-c1cc(C(=O)N/N=C(\C)c2cccnc2)c2ccccc2n1`: the binding response (% of control) was 92%. Next, `O=C(CCCn1c(=O)[nH]c2cc(Cl)ccc2c1=O)NCCN1CCN(c2ccccc2)CC1`: 97%; `Fc1ccccc1COc1cccc2cccnc12`: 110%; `O=C(Nc1c2c(nn1-c1cccc(Cl)c1)CS(=O)(=O)C2)c1cccs1`: 81%.

`CCC(Cc1ccccc1)NS(=O)(=O)c1ccc2c(c1)NC(=O)CS2` (stereo unspecified): the binding response (% of control) is 102%. Turning to `CC(C)(C)NC(=O)c1ccc(Cn2cc(C(F)(F)F)ccc2=O)cc1`, the binding response (% of control) is 101%. With `O=C(CN1CCN(C2CCCCC2)CC1)Nc1ccccc1N1CCCCC1`, the binding response (% of control) was 109%. Next, `CC(C)(C)NC(=O)NC(=O)COC(=O)C1c2ccccc2Oc2ccccc21`: 100%; `CCCCC1(C(=O)OCC)NC(c2ccc(O)cc2)C2C(=O)N(c3ccccc3)C(=O)C21` (stereo unspecified): 99%. Next, `Cc1ccc2sc(N(CCN(C)C)C(=O)/C=C/c3cccs3)nc2c1C`: 151% (active). Under `CCc1cccc(C)c1NS(=O)(=O)c1c(C)nc2sccn2c1=O` stands 101%; under `COc1cccc(OCC(=O)NNC(=O)c2cnccn2)c1`, 2% [inhibitor] (active); under `O=C(CN1CCc2ccccc21)NC(c1ccccc1)c1ccccc1`, 95%.

In the case of `CC(=O)N1c2ccc(S(=O)(=O)N3CCC(C(=O)NCc4ccc(F)cc4)CC3)cc2CC1C` (stereo unspecified), the binding response (% of control) is 99%. Under `COC(=O)c1ccccc1NC(=O)C1CCN(C(=O)N2CCOc3ccccc32)CC1` stands 103%.
